From PubChem BioAssay
HT1080NT lethal = kills 2HG-producing HT-1080-NT fibrosarcoma cells. HT-1080-NT fibrosarcoma viability, CellTiter-Glo ATP luminescence, 48 h. Potency, µM (titrated, usually from 46.1 µM), without a hit: top-dose activity, negative = less viability, actives largely listed as cytotoxic. actives 1.6% (n = 360,000);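 further: NT is the 2HG producing partner of a matched IDH1 knockdown line; 0% = DMSO-treated cells and -100% = media-only wells without cells; nearly all actives have a fitted effect of over 55% in size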
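Luminescent CellTiter-Glo readout after 48 hours of compound exposure at 37 degrees C defined viability of HT-1080-NT cells. Activity was normalized to DMSO wells and cell-free media wells; concentration-response curves were fitted and assigned curve classes.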
KB-V1 cytotox = KB-V1 MDR subline cytotoxicity; KB-V1 MDR cells viability, CellTiter-Glo, 72 h; Potency, µM (highest dose often 46.1 µM), actives largely listed as cytotoxic; actives 3.4% (n = 400,000); further: nearly all actives have a fitted effect of over 60% in size
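In this primary screen, KB-V1 cells overexpressing P-gp are incubated with library compounds (lowest to highest concentration) for 72 h at 37 degrees C before a luminescent ATP viability read.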
TDP1 cell noCPT = qHTS for Inhibitors of human tyrosyl-DNA phosphodiesterase 1 (TDP1): qHTS in cells in absence of CPT. Potency, µM (doses to about 46.2 µM), for inactives: top-dose activity change, negative = growth inhibition, hits mostly inhibitors. DT40 Tdp1-/- hTDP1 cells, no CPT, ATP luminescence, 48 h. actives 15% (n = 420,000); further: nearly all actives have a fitted effect of over 55% in size
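Growth of hTDP1-complemented DT40 Tdp1-knockout cells is measured by ATP luminescence after at least 48 hr compound exposure at 37 °C, with DMSO substituting for the 20 nM CPT used in the parallel screen.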
HT1080 IDH1KD tx = toxicity to HT-1080 IDH1 knockdown cells (counter line); Potency, µM (doses to about 46.1 µM), without a hit: at the top dose activity, negative = toxicity, most hits filed as cytotoxic; HT-1080 IDH1 knockdown viability, ATP luminescence, 48 h; actives 2% (n = 360,000);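 further: 0% = DMSO wells and -100% = cell-free medium wells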
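Using the IDH1-knockdown HT-1080 line run in the same batch and compound series as the NT line, viability after 48 h at 37 °C was determined by CellTiter-Glo luminescence and expressed as % activity.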
KB-3-1 cytotox = kills parental KB-3-1 adenocarcinoma cells; KB-3-1 viability, CellTiter-Glo ATP luminescence, 72 h; Potency, µM (highest dose often 46.1 µM), actives largely listed as cytotoxic; actives 1.4% (n = 400,000); AID 1347075; further: nearly all actives have a fitted effect of over 60% in size
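Multi-concentration cytotoxicity screen in KB-3-1 cells grown in DMEM lacking phenol red with 10% FBS. After 72 h at 37 °C with compound, ATP-dependent luminescence was recorded.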
DT40 TDP1 CPT = DT40-hTDP1 cell growth loss with CPT | Potency, µM (doses to about 46.2 µM), for the others: at the top dose activity change, negative = growth inhibition, actives largely listed as inhibitors | actives 12% (n = 420,000) | AID 686979 | chicken DT40 Tdp1-/-;hTDP1 cells + 20 nM CPT, ATP luminescence, 48 h; further: nearly all actives have a fitted effect of over 55% in size
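Chicken DT40 Tdp1-/- cells complemented with human TDP1, 400 cells/well, exposed to compounds plus 20 nM camptothecin for at least 48 h at 37 C; viability read as ATP content by CellTiter-Glo luminescence.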
Numbers without * were called inactive; i = inactive; ? = inconclusive; nt = no result shown. Hits are enriched below; roughly 19% of the tested compounds scored in any of these assays. The call rests on the fitted dose curve; in most records, active means well fitted curve in the direction sought with a large enough effect; inconclusive means small, poorly fitted or top-dose-only effect, or another doubt; inactive means no such curve, though single readings can be large; an effect the other way counts as inactive or inconclusive. Unless noted, on the % scale 0 is the no-effect control and ±100 the full control effect; potency means the concentration at half of the fitted maximal effect.

SMILES	HT1080NT lethal	KB-V1 cytotox	TDP1 cell noCPT	HT1080 IDH1KD tx	KB-3-1 cytotox	DT40 TDP1 CPT
CN(C)S(=O)(=O)c1cccc(NC(=O)COc2ccccc2C(=O)Nc2ccccc2)c1	-30%	16µM*	9.2µM*	?	?	18µM*
O=C(/C=C\c1ccco1)Oc1cccc2cccnc12	?	i	0.65µM*	15µM*	?	0.58µM*
Cc1ccc(C(=O)CN(CCCC(N)=O)S(=O)(=O)c2ccc([N+](=O)[O-])cc2)cc1	1%	i	-17%	-1%	i	-30%
COc1ccc(OC2C(=O)N(Cc3ccc(F)cc3)C2c2ccc(OC)c(OC)c2)cc1 (stereo unspecified)	-4%	?	-12%	-32%	i	29µM*
Cc1ccc(C(=O)C[n+]2cccc3cccc(O)c32)cc1	nt	i	?	nt	i	?
CCOC(=O)C1=C(C)OC2(O)c3ccccc3C(=O)C12O (stereo unspecified)	-9%	i	21µM*	-1%	i	?
COCCNC(=O)Cn1cc(S(=O)(=O)Cc2ccccc2Cl)c2ccccc21	nt	i	-12%	nt	i	-23%
c1ccc(-c2cccc(N3CC4(CCNCC4)C3)c2)cc1	nt	nt	9.2µM*	nt	nt	9.2µM*
Cc1ccccc1C(=O)Nc1ccc2nc(SCC(=O)N3CCc4ccccc43)sc2c1	nt	i	3.7µM*	nt	i	5.2µM*
CCOC(=O)c1nc(C)nc(Sc2n[nH]c(-c3ccc(C(C)(C)C)cc3)n2)c1C	-6%	i	18µM*	-4%	i	?
O=C1C2CCCN2C(c2ccc(F)cc2)N1c1ccc(Cl)cc1 (stereo unspecified)	-13%	?	-16%	-20%	?	6%
CCCCNC(=O)C1C(c2ccc(OC)cc2)=Nc2ccccc2N1C(=O)c1ccncc1 (stereo unspecified)	6%	?	21µM*	0%	i	23µM*
COc1ccccc1N1CCN(S(=O)(=O)c2cc(-c3cc(C)no3)ccc2C)CC1	nt	i	18µM*	nt	i	21µM*
